What was measured:
Experiment in all cases: PBM binding z-score (relative to random genomic background probes); higher = stronger binding; sequences stand for … in GC…GCGATTGACAGCGTAGAATGAAGG
[1] = system: FXR:RXRa (NR concentration 270 nM, RXRa partner concentration 90 nM)
Method in brief: (§1)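 Binding z-scores were set against random background probes. The data came from custom Agilent 4×180K protein-binding microarrays carrying double-stranded probes with 34-nt variable regions, incubated 1 h with ligand-free nuclear receptor dimers. Partner-specific antibodies detected binding, and scanned fluorescence was regression-normalized.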

[2] = system: LXRa:RXRa (NR concentration 270 nM, RXRa partner concentration 90 nM)
Method in brief: as §1

[3] = system: LXRa homodimer (NR concentration 270 nM)
Method in brief: as §1

[4] = system: LXRb homodimer (NR concentration 270 nM)
Method in brief: as §1

[5] = system: PPARa:RXRa (NR concentration 270 nM, RXRa partner concentration 90 nM)
Method in brief: as §1

[6] = system: PPARg:RXRa (NR concentration 180 nM, RXRa partner concentration 90 nM)
Method in brief: as §1

[7] = system: PPARg:RXRa 270nM:90nM, anti-RXR (NR concentration 270 nM, RXRa partner concentration 90 nM)
Method in brief: as §1

[8] = system: PPARg:RXRa 30nM:10nM, anti-RXR (NR concentration 30 nM, RXRa partner concentration 10 nM)
Method in brief: as §1

[9] = system: PPARg:RXRa 90nM:30nM, anti-RXR (NR concentration 90 nM, RXRa partner concentration 30 nM)
Method in brief: as §1

ATATGTAGGTTACCGGGTCATTCAGTTTGCGCAT
PBM binding z-score [1]: 3.18 | PBM binding z-score [2]: 3.3 | PBM binding z-score [3]: 1.31 | PBM binding z-score [4]: 0.869 | PBM binding z-score [5]: 5.44 | PBM binding z-score [6]: 8.51 | PBM binding z-score [7]: 7.05 | PBM binding z-score [8]: 4.85 | PBM binding z-score [9]: 6.88

CGTCCAAGGGCAATGCTAGGTCAGTGAAAGCATT
PBM binding z-score [1]: 0.683 | PBM binding z-score [2]: 2.37 | PBM binding z-score [3]: 0.414 | PBM binding z-score [4]: -1.33 | PBM binding z-score [5]: 0.934 | PBM binding z-score [6]: -0.00472 | PBM binding z-score [7]: 0.084 | PBM binding z-score [8]: -0.775 | PBM binding z-score [9]: -0.291

CCTACTGGGCCACGAAAGGTGATTGATTCAGTGA
PBM binding z-score [1]: -0.0481 | PBM binding z-score [2]: 0.0469 | PBM binding z-score [3]: -0.496 | PBM binding z-score [4]: -0.883 | PBM binding z-score [5]: 1.75 | PBM binding z-score [6]: 2.08 | PBM binding z-score [7]: 1.68 | PBM binding z-score [8]: 0.232 | PBM binding z-score [9]: 0.958

ATATGTAGGTTAGCGGGGGTCATTCAGACTAGGC
PBM binding z-score [1]: 5.82 | PBM binding z-score [2]: 5.95 | PBM binding z-score [3]: 3.96 | PBM binding z-score [4]: 8.88 | PBM binding z-score [5]: 5.81 | PBM binding z-score [6]: 6.96 | PBM binding z-score [7]: 6.71 | PBM binding z-score [8]: 4.14 | PBM binding z-score [9]: 6.07

ACTCGGAGGACAAAGGTGAGAGCTACGCCAGTGA
PBM binding z-score [1]: 0.567 | PBM binding z-score [2]: 0.58 | PBM binding z-score [3]: -0.14 | PBM binding z-score [4]: -0.434 | PBM binding z-score [5]: 2.81 | PBM binding z-score [6]: 4.53 | PBM binding z-score [7]: 5.16 | PBM binding z-score [8]: 3.49 | PBM binding z-score [9]: 5.42

CAAAATAGGTCAAGAGGTCAAAGTCCGCTTCCCG
PBM binding z-score [1]: 7.64 | PBM binding z-score [2]: 6.57 | PBM binding z-score [3]: 6.23 | PBM binding z-score [4]: 2.46 | PBM binding z-score [5]: 6.57 | PBM binding z-score [6]: 9.42 | PBM binding z-score [7]: 8.19 | PBM binding z-score [8]: 6.55 | PBM binding z-score [9]: 8.11

CCTACTGGGCCACTCAGAGGTCATTGATCATATG
PBM binding z-score [1]: 2.81 | PBM binding z-score [2]: 4.09 | PBM binding z-score [3]: 4.52 | PBM binding z-score [4]: 0.238 | PBM binding z-score [5]: 3.98 | PBM binding z-score [6]: 3.57 | PBM binding z-score [7]: 3.49 | PBM binding z-score [8]: 1.52 | PBM binding z-score [9]: 2.96

CCTACAGGGCCAAGGTCATTGATCAGTCAAAGCA
PBM binding z-score [1]: 3.24 | PBM binding z-score [2]: 3.38 | PBM binding z-score [3]: 0.911 | PBM binding z-score [4]: -0.2 | PBM binding z-score [5]: 3.78 | PBM binding z-score [6]: 2.72 | PBM binding z-score [7]: 3.94 | PBM binding z-score [8]: 1.45 | PBM binding z-score [9]: 3.32

AGAATGGGGTTATTAAGATCAGGGAATTGCGGTC
PBM binding z-score [1]: 3.03 | PBM binding z-score [2]: 2.77 | PBM binding z-score [3]: 0.597 | PBM binding z-score [4]: 2.14 | PBM binding z-score [5]: 4.48 | PBM binding z-score [6]: 3.31 | PBM binding z-score [7]: 3.5 | PBM binding z-score [8]: 1.26 | PBM binding z-score [9]: 2.65

CGTCAAAGTTCATGGTAACGTAACAGAAAGCAGC
PBM binding z-score [1]: 6.57 | PBM binding z-score [2]: 5.67 | PBM binding z-score [3]: 3.17 | PBM binding z-score [4]: 1.2 | PBM binding z-score [5]: 4.95 | PBM binding z-score [6]: 5.02 | PBM binding z-score [7]: 5.36 | PBM binding z-score [8]: 2.39 | PBM binding z-score [9]: 4.08

CCTTACGGGTCACTTACAGGTTATAGCATTTGGA
PBM binding z-score [1]: 4.84 | PBM binding z-score [2]: 4.49 | PBM binding z-score [3]: 0.907 | PBM binding z-score [4]: 0.66 | PBM binding z-score [5]: 4.62 | PBM binding z-score [6]: 3.07 | PBM binding z-score [7]: 3.73 | PBM binding z-score [8]: 1.27 | PBM binding z-score [9]: 2.84

CCTTACGGGTCACTGACAGCTTATAGCATTTGGA
PBM binding z-score [1]: 5.14 | PBM binding z-score [2]: 3.38 | PBM binding z-score [3]: 0.0209 | PBM binding z-score [4]: -0.0269 | PBM binding z-score [5]: 4.99 | PBM binding z-score [6]: 4.12 | PBM binding z-score [7]: 4.15 | PBM binding z-score [8]: 1.74 | PBM binding z-score [9]: 3.11

ACTCGGAGGACAAAGGTCAGAACTACGCCAGTGA
PBM binding z-score [1]: 3.87 | PBM binding z-score [2]: 4.07 | PBM binding z-score [3]: 1.47 | PBM binding z-score [4]: 1.03 | PBM binding z-score [5]: 4.61 | PBM binding z-score [6]: 7.34 | PBM binding z-score [7]: 7.11 | PBM binding z-score [8]: 4.87 | PBM binding z-score [9]: 7.69

CCTTACGGGTCACTCAAGGTTATAGCATCGGAGT
PBM binding z-score [1]: 5.96 | PBM binding z-score [2]: 7.83 | PBM binding z-score [3]: 3.32 | PBM binding z-score [4]: -0.133 | PBM binding z-score [5]: 4.73 | PBM binding z-score [6]: 3.97 | PBM binding z-score [7]: 4.48 | PBM binding z-score [8]: 1.55 | PBM binding z-score [9]: 3.36

CTTAGTTGGTCAGGAGGTCACACACCGGATATGA
PBM binding z-score [1]: 3.89 | PBM binding z-score [2]: 3.72 | PBM binding z-score [3]: 2.38 | PBM binding z-score [4]: 0.947 | PBM binding z-score [5]: 4.35 | PBM binding z-score [6]: 4.41 | PBM binding z-score [7]: 4.69 | PBM binding z-score [8]: 2.41 | PBM binding z-score [9]: 4.39

From the supplement of paper PMC6555819
